Measured values published in PubChem BioAssay AID1578 (Sanford-Burnham Center for Chemical Genomics, 2009).
Screen size: about 290,000 compounds; about 3,000 (1%) were called active. The sample holds actives, similar compounds and a random draw of the others, so the mix is not that of the screen. No stated cut-off is given here; in the data, active means inhibition mostly above about 36% (no sharp cut-off); inactive means mostly below about 34%.

assay: inhibition of NOD1-driven NF-kB reporter – cell-based, luminescence, uHTS, primary screen (AID 1578); details: NOD1-driven NF-kB luciferase reporter cells, at 4 µM, active compounds read high;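 further: HEK-293T reporter cells stimulated with the NOD1 agonist gamma-tri-DAP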

Row | Compound | inhibition
1 | CC1=Nn2c(nc(-c3ccccc3)c2-c2ccccc2)NC(=O)C1Br (stereo not given) | 1.4% (inactive)
2 | CC(C)/C=C/CN1CCN(CCCc2ccccc2)C(CCO)C1 (stereo not given) | 45.1% (inactive)
3 | Oc1csc(Cc2nc(-c3ccc(-c4ccccc4)cc3)cs2)n1 | 31.2% (inactive)
4 | O=C(c1cc2ccccc2oc1=O)N(c1ccccc1)C1C=CS(=O)(=O)C1 (stereo not given) | 5.4% (inactive)
5 | COc1ccc(C(=O)NCc2nnc(SCC(=O)NCCc3ccccc3)o2)cc1 | -16.6% (inactive)
6 | Cc1cc(=O)n2[nH]c(C)c(-c3ccccc3)c2n1 | -4.2% (inactive)
7 | CNCc1cc(Cl)cc(OC)c1OC(C)C | 44.6% (active)
8 | Cc1cccc(/N=C/c2c(C)[nH]n(-c3ccccc3)c2=O)n1 | -8.3% (inactive)
9 | Cc1ccc(C)c(C(=O)CN2C(=O)CCC2=O)c1 | -14.2% (inactive)
10 | Cc1[nH]n(-c2ccccc2)c(=O)c1C=NCCc1ccccc1 | -43.1% (inactive)
11 | N#Cc1c(Sc2ncc(C(F)(F)F)cc2Cl)nsc1C/C=N\OCc1c(F)cccc1Cl | 23.5% (inactive)
12 | Cc1nc(SCn2nnc3ccccc3c2=O)nc(C)c1C | -13.8% (inactive)
13 | c1ccc(Sc2cccc3ccccc23)c(CNC2=NCCN2)c1 | -31.1% (inactive)
14 | COc1ccc(C(=O)/C=C/C(=O)N(CC(=O)NC2CCCCC2)Cc2ccc(F)cc2)c(O)c1 | 16.3% (inactive)
15 | O=c1cc(-c2c(F)c(F)c(F)c(F)c2F)oc2ccccc12 | 36.7% (inactive)
16 | Cc1ccc(N=Cc2sc(O)c3ccccc23)cc1 | -36.5% (inactive)
17 | CCOC(=S)SCc1cn2ccc(C)cc2n1 | 8.3% (inactive)
18 | O=C1NN(c2ccccc2)C(=O)/C1=C/c1ccc(-c2ccc(C(=O)O)cc2)o1 | -32% (inactive)
19 | Cn1ncc2c(Nc3ccc(Cl)c(Cl)c3)ncnc21 | -5.2% (inactive)
20 | c1ccc(CNc2nc(-c3cccs3)nc3ccccc23)nc1 | -27.4% (inactive)
21 | CCc1cc(=O)oc2cc(OC(C)=O)cc(OC(C)=O)c12 | 41.8% (active)
22 | COc1cccc(N2CCN(c3nc(C)c(C)c(=O)[nH]3)CC2)c1 | -29.1% (inactive)
23 | Clc1nc(Oc2ccccc2)nc(-c2cn(-c3ccccc3)c3ccccc23)n1 | -9.4% (inactive)
24 | CCC(=O)N1CCc2cc(S(=O)(=O)NCCC(=O)N3CCN(c4ccccc4)CC3)ccc21 | -26.5% (inactive)

Row | Compound | inhibition
25 | COCC(=O)OC/C(O)=C(\C#N)c1nc2ccccc2[nH]1 | 66.5% (active)
26 | COC(=O)c1sc(N2CCN(c3ccc(Cl)cc3)CC2)nc1N | 66.9% (active)
27 | Cc1cc[n+](CC(=O)c2cccc([N+](=O)[O-])c2)c2ccccc12 | -5.3% (inactive)
28 | CCOC(=O)C1=C(c2ccccc2)N=C2SCC(=O)N2C1c1ccc(OCC)c(OCC)c1 (stereo not given) | -4% (inactive)
29 | COc1ccc(N/N=C(/N=Nc2nc(C)cc(=O)[nH]2)c2ccccc2)cc1 | 11.2% (inactive)
30 | O=C1Nc2cccnc2N(C(=O)CCl)c2ccccc21 | 50.5% (active)
31 | O=C(Oc1ccc2ccc(=O)oc2c1)c1ccc([N+](=O)[O-])cc1 | -9.4% (inactive)
32 | Cc1ccc(C(=O)NCCCNC(=O)c2ccc(Cl)cc2)cn1 | -10.8% (inactive)
33 | CC(C)n1c(CN(C)c2ccccc2)nc2ccccc21 | -18.1% (inactive)
34 | COc1ccc(-c2cc3nc(C)cc(N)n3n2)cc1 | -3.5% (inactive)
35 | Clc1ccc2nc(-c3ccc4c(c3)OCO4)cn2c1 | -30.6% (inactive)
36 | CC(=O)N1c2ccccc2C2(C)C(C1(C)C)C2(Cl)Cl (stereo not given) | 60.4% (active)
37 | Cc1nn(CCC#N)c(N)c1C1(O)C(=O)Nc2c(Cl)cc(Cl)cc21 (stereo not given) | -6.9% (inactive)
38 | COC(=O)Cc1csc(NC(=O)CSc2nnc3ccccn23)n1 | -22.5% (inactive)
39 | Cc1ccc(NC(=O)c2cc3c(s2)CCCC3)cc1 | -69.9% (inactive)
40 | Cc1c(C(=O)N2CCN(c3ccccc3F)CC2)oc2c1C(=O)CC(C)(C)C2 | 0% (inactive)
41 | COc1ccc2cc(CCNC(=O)c3cccc([N+](=O)[O-])c3)c(=O)[nH]c2c1 | 45.6% (active)
42 | COc1ccc(Cc2nnc(NC(=O)c3cccc(F)c3)s2)cc1OC | -8% (inactive)
43 | COc1ccc2c(CC(=O)Nc3ccccc3OC)coc2c1 | 57.6% (active)
44 | CCOC(=O)c1nnc2cc(-c3ccccc3)nn2c1C | -32.6% (inactive)
45 | COc1ccc(CNC(=O)CSc2nc3ccc(C)cc3[nH]2)cc1OC | 0.6% (inactive)
46 | Cc1cc(C(=O)COc2ccc3ccc(=O)oc3c2)c(C)n1Cc1cccs1 | 22.1% (inactive)
47 | COc1ccc(-c2cc(CNC(=O)CCl)on2)cc1 | 54.5% (inactive)
48 | N#Cc1c(Cl)nc(SCc2ccccc2)nc1-c1ccccc1 | 32.4% (inactive)

Row | Compound | inhibition
49 | COc1ccc(OCc2cccc(C(=O)NN)c2)cc1 | 38.9% (inactive)
50 | COc1ccc(CSc2nc(CSC)cc(N3CCOCC3)n2)cc1 | 7.8% (inactive)
51 | COc1cccc(NC(=O)Cn2nc(Cc3cccnc3)c3ccccc3c2=O)c1 | -18.3% (inactive)
52 | O=C(CCl)N(C/C=C/c1ccccc1)c1ccc2c(c1)OCCO2 | 54.1% (active)
53 | Cc1nc2c(ccc3nc(NC(=O)Cc4cccc5ccccc45)sc32)s1 | -33% (inactive)
54 | COc1ccc(NS(=O)(=O)c2cccc(C(=O)OCC(=O)NC3CC3)c2)cc1 | 7.3% (inactive)
55 | CCN=C1NN=C(c2cc(C)n(Cc3ccco3)c2C)CS1 | 81.7% (active)
56 | Cc1cc(C2=NNC(=NCCc3ccccc3)SC2)c(C)n1CC1CCCO1 (stereo not given) | -23% (inactive)
57 | Cc1noc(C)c1COC(=O)[C@@H](NC(=O)c1ccccc1Cl)C(C)C | -17.3% (inactive)
58 | CN1/C(=C\C(=O)C[n+]2ccc3ccccc3c2)C(C)(C)c2ccccc21 | 47% (active)
59 | C(=N\Nc1nc2ccccc2[nH]1)/c1ccc2c(c1)OCCO2 | -1.4% (inactive)
60 | Cc1cc(N2CCC(C(N)=O)CC2)nc(-c2ccccc2)n1 | 2% (inactive)
61 | COc1cc(/C=C/C(=O)Nc2nc3ccc(S(=O)(=O)N(C)C)cc3s2)cc(OC)c1OC | 28.3% (inactive)
62 | O=C1OCCC1Sc1nnc(-c2ccc(Br)cc2)o1 (stereo not given) | -16% (inactive)
63 | O=[N+]([O-])c1cccc(S(=O)(=O)Nc2ccc(S(=O)(=O)N3CCCC3)cc2)c1 | -4% (inactive)
64 | CC(=O)Nc1ccc(C(=O)N/C(=C/c2ccccc2)C(=O)Nc2cccc(C(=O)O)c2)cc1 | -27.4% (inactive)
65 | Cc1[nH][nH]c(=O)c1C(c1c(C)[nH][nH]c1=O)c1cn(Cc2ccccc2Cl)c2ccccc12 | 83.9% (active)
66 | N#Cc1c(-c2ccccc2)cc(-c2ccccc2)nc1SCCC(=O)O | 3.1% (inactive)
67 | Cc1nn(CCc2nn[nH]n2)c2nc(C(F)(F)F)cc(C(F)(F)F)c12 | -7.9% (inactive)
68 | COCCN=C1NN=C(c2cc(C)n(CC3CCCO3)c2C)CS1 (stereo not given) | 9.1% (inactive)
69 | O=C(CSc1nc2ccccc2s1)NC1CCCC1 | 9.6% (inactive)
70 | Cc1cc(C(=O)CCl)c(C)n1-c1ccon1 | 28.2% (inactive)
71 | CCN(CC)CCCN1C=C2C(=O)C(C)(OC(=O)C3CCCC3)C(=O)C=C2C=C1c1ccsc1 (stereo not given) | -2% (inactive)
72 | COc1ccc(O)c(-c2[nH]ncc2C(=O)c2ccccc2C)c1 | 26.5% (inactive)

Row | Compound | inhibition
73 | Cc1ccccc1-n1c(C)cc(/C=N/Nc2ccc([N+](=O)[O-])cn2)c1C | -119% (inactive)
74 | COc1cccc(CN2CCN(C(=S)NCc3ccc(Cl)cc3)CC2)c1 | -10.4% (inactive)
75 | Cc1cc(C(F)F)n2nc(C(=O)Nc3cccc(C(F)(F)F)c3)nc2n1 | -25.8% (inactive)
76 | S=c1[nH]c(-c2ccccc2)cn1-c1ccccc1 | -7.1% (inactive)
77 | COc1ccc(Nc2nccc(-c3cccc(N)c3)n2)cc1 | 6.7% (inactive)
78 | COc1cc([N+](=O)[O-])ccc1NC(=S)NNC(=O)c1ccc2c(c1)OCO2 | 15.2% (inactive)
79 | COc1ccc(-n2c(C)cc(/C=C3\SC(=S)NC3=O)c2C)cc1 | -70.7% (inactive)
80 | CCN1CCN(c2ccc(NC(=O)c3cnccn3)cc2)CC1 | -37.5% (inactive)
81 | CCOC(=O)[C@@H]1[C@H]2COc3ccc(Br)cc3[C@H]2N2C(=O)N(c3ccc(C)cc3)C(=O)[C@]12C | -18.3% (inactive)
82 | FC(F)(F)c1ccc(/C=N/NC(=S)NC2CCCCC2)cc1 | -19.8% (inactive)
83 | COc1ccc(CCC(=O)N(c2nnc(-c3cccnc3)s2)C(C)C)cc1 | -14.2% (inactive)
84 | Cc1cc(NC(=O)CC(F)(F)F)n(-c2ccccc2)n1 | -13.5% (inactive)
85 | O=C(COc1ccccc1)NCc1ccc(-n2cccc2)cc1 | -34.8% (inactive)
86 | CCOCCCNC(=O)c1ccc(N2CC3CC(C2)c2cccc(=O)n2C3)c(NC(=O)Nc2cccc(OC)c2)c1 (stereo not given) | -1.7% (inactive)
87 | CC(C)(C)NC(=O)C(c1ccccc1)N(Cc1ccco1)C(=O)c1csnn1 (stereo not given) | -0.4% (inactive)
88 | COCCCN=C1NN=C(c2cc(C)n(-c3ccccc3F)c2C)CS1 | 10.1% (inactive)
89 | O=c1oc2ccccc2c(O)c1Cc1cc(Cl)c2cccnc2c1O | 62.6% (active)
90 | Cc1cc2oc(=O)cc(C)c2cc1NC(=O)CCl | 42.5% (active)
91 | Cc1ccc(NC(=O)Cn2c(=O)cnc3ccccc32)cc1S(=O)(=O)N(C)C | -22.2% (inactive)
92 | O=C(Nc1nc(-c2ccccn2)cs1)c1ccc(Br)s1 | 32.1% (inactive)
93 | CC(=O)N1CCOc2ccc(S(=O)(=O)NC(C)c3ccccc3)cc21 (stereo not given) | 1.8% (inactive)
94 | CN(C)CCNC(=O)/C(=C/c1ccc(-c2cccc([N+](=O)[O-])c2)o1)NC(=O)c1ccccc1 | 4.2% (inactive)
95 | O=C(CN1CCN(c2ccc(F)cc2)CC1)Nc1cc(C(F)(F)F)ccc1Cl | -11.8% (inactive)
